Values joined by “and” are separate entries in the source; they are usually repeats but may differ in a detail not shown here. Equal entries are not always repeated. Inconclusive results are not listed. More than one record can exist for a structure, and the calls need not agree. Active and inactive are the calls of the source. Unless noted, the call rests on the fitted dose curve; in most records, active means well fitted curve in the direction sought with a large enough effect in the repeat runs; inconclusive means weak or mixed curves; inactive means no such curve, though single readings can be large; an effect the other way counts as inactive or inconclusive.
What was measured:
[1] = A CellTox Green Cytotoxicity Assay to monitor cytotoxicity in HepG2 cells - 0 hour (AID 1224882); further: nearly all actives have a fitted effect of over 35% in size
Procedure, shortened: (§1)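 Fluorescent DNA-binding dye, 600 HepG2 cells/well, 5 h preincubation then compound in DMSO; same plates read at 0–40 h, 37 C.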

[2] = A CellTox Green Cytotoxicity Assay to monitor cytotoxicity in HepG2 cells - 32 hour (AID 1224883); further: nearly all actives have a fitted effect of over 50% in size; further: potency means the concentration at half of the fitted maximal effect
Procedure, shortened: as §1

[3] = A CellTox Green Cytotoxicity Assay to monitor cytotoxicity in HEK293 cells - 8 hour (AID 1224884); further: nearly all actives have a fitted effect of over 35% in size
Procedure, shortened: (§2)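 Homogeneous no-lysis format: HEK293 cell suspension mixed with CellTox Green reagent, seeded, incubated 5 h at 37 C/5% CO2, then dosed by pintool with compound in DMSO.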

[4] = qHTS RealTime-Glo MT Cell Viability Assay in HepG2 cells - 16 hour (AID 1224885); further: nearly all actives have a fitted effect of over 50% in size; further: potency means the concentration at half of the fitted maximal effect
Procedure, shortened: (§3)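 Viability was tracked continuously by NanoLuc luminescence from prosubstrate reduced by living HepG2 cells, at successive time points over 40 h of compound exposure. Cells with reagent were preincubated 5 h at 37 °C before compound addition.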

[5] = qHTS RealTime-Glo MT Cell Viability Assay in HEK293 cells - 24 hour (AID 1224886); further: nearly all actives have a fitted effect of over 50% in size; further: potency means the concentration at half of the fitted maximal effect
Procedure, shortened: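 Viability tracked continuously by luminescence as live cells reduce a prosubstrate for NanoLuc; HEK293 cells preincubated 5 h, compound-treated at 37 C, and read at 0, 8, 16, 24, 32 and 40 h.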

[6] = qHTS RealTime-Glo MT Cell Viability Assay in HEK293 cells - 8 hour (AID 1224887); further: top concentration of the series differs between compounds; nearly all actives have a fitted effect of over 50% in size
Procedure, shortened: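 Measured as luminescence from the same continuously cultured HEK293 wells at successive time points (0, 8, 16, 24, 32, 40 h) after compound addition. Reagent present from seeding; dosing at 5 h; incubation 37 C.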

[7] = A CellTox Green Cytotoxicity Assay to monitor cytotoxicity in HEK293 cells - 16 hour (AID 1224888); further: nearly all actives have a fitted effect of over 35% in size; further: potency means the concentration at half of the fitted maximal effect
Procedure, shortened: as §2

[8] = qHTS RealTime-Glo MT Cell Viability Assay in HepG2 cells - 0 hour (AID 1224889); further: nearly all actives have a fitted effect of over 50% in size; further: potency means the concentration at half of the fitted maximal effect
Procedure, shortened: as §3

[9] = A CellTox Green Cytotoxicity Assay to monitor cytotoxicity in HepG2 cells - 8 hour (AID 1224890); further: nearly all actives have a fitted effect of over 45% in size; further: potency means the concentration at half of the fitted maximal effect
Procedure, shortened: as §1

[10] = qHTS assay to identify small molecule antagonists of the estrogen receptor alpha (ER-alpha) signaling pathway using the BG1 cell line in the presence of 0.1 nM 17-beta-estradiol - cell viability counter screen (AID 1259241); further: nearly all actives have a fitted effect of over 40% in size; further: potency means the concentration at half of the fitted maximal effect
Procedure, shortened: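 Cells were plated and left 24 hr, compounds in DMSO were pinned in, 17beta-estradiol was added to 0.1 nM final, and after 22 hr CellTiter-Fluor reagent was added for 30 min before fluorescence was read.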

[11] = qHTS assay to identify small molecule antagonists of the androgen receptor (AR) signaling pathway using the MDA cell line in the presence of 0.5 nM R1881 - cell viability counter screen (AID 1259242); further: nearly all actives have a fitted effect of over 45% in size; further: potency means the concentration at half of the fitted maximal effect
Procedure, shortened: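 Human breast carcinoma MDA-kb2 cells, cultured without CO2, receive compounds alongside 0.5 nM (final) R1881 agonist. After 16 hr at 37C, viability is taken as live-cell protease signal.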

[12] = target: Estrogen receptor (Homo sapiens) (UniProt P03372); experiment: qHTS assay to identify small molecule antagonists of the estrogen receptor alpha (ER-alpha) signaling pathway using the BG1 cell line in the presence of 0.1 nM 17-beta-estradiol (AID 1259244); further: nearly all actives have a fitted effect of over 50% in size; further: potency means the concentration at half of the fitted maximal effect
Chain of Estrogen receptor (Homo sapiens) (P03372 whole entry, looked up): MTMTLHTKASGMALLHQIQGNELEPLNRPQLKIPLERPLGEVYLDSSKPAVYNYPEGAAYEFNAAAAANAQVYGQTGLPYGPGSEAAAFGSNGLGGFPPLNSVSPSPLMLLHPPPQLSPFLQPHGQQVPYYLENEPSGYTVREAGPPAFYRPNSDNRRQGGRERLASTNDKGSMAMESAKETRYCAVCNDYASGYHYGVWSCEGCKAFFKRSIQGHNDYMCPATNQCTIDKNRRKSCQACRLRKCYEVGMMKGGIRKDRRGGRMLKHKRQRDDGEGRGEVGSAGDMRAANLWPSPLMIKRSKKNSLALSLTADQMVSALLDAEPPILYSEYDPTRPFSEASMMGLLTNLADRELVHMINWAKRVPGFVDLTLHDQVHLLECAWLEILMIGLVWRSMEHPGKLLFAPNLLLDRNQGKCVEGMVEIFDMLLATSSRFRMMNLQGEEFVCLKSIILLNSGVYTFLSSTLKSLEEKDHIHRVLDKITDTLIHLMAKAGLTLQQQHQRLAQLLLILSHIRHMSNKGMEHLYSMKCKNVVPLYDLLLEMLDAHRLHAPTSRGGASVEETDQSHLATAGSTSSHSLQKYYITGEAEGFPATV
Procedure, shortened: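 Seeding of stripped-serum-adapted VM7Luc4E2 cells, 24 h attachment, compound transfer, then 0.1 nM final 17beta-estradiol; after 22 h incubation, ONE-Glo reagent and luminescence reading.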

[13] = qHTS assay to identify small molecule HDAC inhibitors (AID 1259364); further: potency means the concentration at half of the fitted maximal effect;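 further: wild-type HCT-116 cells with endogenous class I/II HDAC activity; nearly all actives have a fitted effect of over 45% in size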
Procedure, shortened: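 After a 2 hr compound incubation (37C, 5% CO2), HCT-116 cells seeded at 1,500/well the day before received HDAC-Glo reagent; signal read as luminescence after 30 min at room temperature.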

[14] = qHTS assay to identify small molecule HDAC inhibitors - cell viability counter screen (AID 1259365)
Procedure, shortened: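 Counter screen in wild-type HCT-116 cells: compounds dissolved in DMSO are pin-transferred onto overnight-plated cells and left 2hr at 37C. ATP-based CellTiter-Glo luminescence then measures viable cells.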

[15] = qHTS assay to identify small molecule agonists of the sonic hedgehog signaling (Shh) pathway - cell viability counter screen (AID 1259366); further: nearly all actives have a fitted effect of over 50% in size; further: potency means the concentration at half of the fitted maximal effect
Procedure, shortened: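 Cells are plated at 2,000 per well and left 4hr at 37C, 5% CO2 before compound addition. After 23hr of treatment, CellTiter-Fluor reagent is added for 1hr at 37C and fluorescence is measured.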

[16] = qHTS assay to identify small molecule antagonists of the sonic hedgehog signaling (Shh) pathway - cell viability counter screen (AID 1259367); further: nearly all actives have a fitted effect of over 55% in size; further: potency means the concentration at half of the fitted maximal effect
Procedure, shortened: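 Fluorescence read-out (CellTiter-Fluor, 1 hr at 37C) taken after 23 hr compound treatment of 3T3 Gli1-Luc cells stimulated with conditioned medium. Cells were seeded at 2,000 per well and pre-incubated 4 hr.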

[17] = qHTS assay to identify small molecule agonists of the sonic hedgehog signaling (Shh) pathway (AID 1259368; calls by dose curve;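 further: NIH/3T3-derived 3T3Gli1-Luc cells carrying a stable Gli1-driven firefly luciferase reporter; series mostly up to about 92 µM; nearly all actives have a fitted effect of over 15% in size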)
Procedure, shortened: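 Stable NIH/3T3 Gli1-Luc reporter clone; 24 hr cpd exposure after a 4 hr settling period; luminescence endpoint.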

[18] = qHTS assay to identify small molecule antagonists of the sonic hedgehog signaling (Shh) pathway (AID 1259369; calls by dose curve; further: nearly all actives have a fitted effect of over 45% in size; further: potency means the concentration at half of the fitted maximal effect)
Procedure, shortened: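 Gli1 transcriptional reporter (firefly Luc) in NIH/3T3 background, conditioned-medium activated. 24hr exposure, luminescence endpoint.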

[19] = qHTS assay to identify small molecule phospholipidosis (PLD) inducers (AID 1259344; active means well fitted curve in the direction sought with a large enough effect; an effect the other way counts as inactive or inconclusive)
Procedure, shortened: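 Read-out is LipidTOX Red fluorescence (ex 595/em 615) imaged in HepG2 cells after 24 h compound exposure at 37 C, with Hoechst nuclear counterstain (ex 352/em 461) allowing per-cell normalisation.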

Measured: Potency

CC1(C)C(C(=O)OC(C#N)c2cccc(Oc3ccccc3)c2)C1(C)C (configuration not stated)
active: [18] 13.8 µM
54.9 µM (active) and inactive: [12]
not listed: [19]
inactive: all other assays above

ClC(Cl)(Cl)c1ccccc1
not listed: [6] | [19]
inactive: all other assays above

CCNCC
not listed: [6] | [12] | [19]
inactive: all other assays above

CC(C)=CC1C(C(=O)OCc2cccc(Oc3ccccc3)c2)C1(C)C (configuration not stated)
not listed: [6]
inactive: all other assays above

CCN(CC)C(=O)C(C)Oc1cccc2ccccc12 (configuration not stated)
active: [8] 43.6 µM | [12] 61.1 µM
not listed: [6] | [19]
inactive: all other assays above

CCCCC(C#N)(Cn1cncn1)c1ccc(Cl)cc1 (configuration not stated)
not listed: [2] | [6] | [19]
inactive: all other assays above

Cc1cccc(N=Nc2ccc(N(C)C)cc2)c1
active: [10] 27.3 µM | [13] 3.5 µM and 6.86 µM | [15] 35 µM
not listed: [5] | [6] | [16] | [17] | [19]
inactive: all other assays above

Nc1ccc2ccccc2c1
not listed: [6] | [19]
inactive: all other assays above

Cc1ccc([N+](=O)[O-])cc1
not listed: [6] | [19]
inactive: all other assays above

CCCCOCCOC(C)=O
not listed: [6] | [19]
inactive: all other assays above

CNC(=S)S
not listed: [6] | [19]
inactive: all other assays above

Nc1ncn[nH]1
not listed: [6] | [12] | [19]
inactive: all other assays above

CC(C)Nc1ccc(Nc2ccccc2)cc1
active: [2] 43.6 µM | [4] 54.7 µM and 49 µM | [5] 17.3 µM and 19.5 µM | [7] 54.9 µM | [10] 43.1 µM | [11] 60.9 µM | [12] 21.6 µM | [15] 24.2 µM and 24.3 µM | [16] 21.6 µM and 24.3 µM | [18] 5.43 µM
inactive: [1] | [3] | [19] | [14] | [17]
inactive and 49 µM (active): [9]

COc1ccc(O)c(C(C)(C)C)c1
not listed: [2] | [6] | [19]
inactive: all other assays above

Source: PubChem BioAssay (Tox21)
